# Mdm2 MdmX PPI: inhibitors of human Mdm2-MdmX association, primary screen, cell-based, luminescence, split luciferase, SaOS-2, uHTS; SaOS-2 split-luciferase Mdm2/MdmX complementation; inhibition, % at 8 µM; hit rate 3% among 330,000;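 active means inhibition of at least 50% at 8 µM in the primary screen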
# Target sequence (O15151 whole entry, looked up): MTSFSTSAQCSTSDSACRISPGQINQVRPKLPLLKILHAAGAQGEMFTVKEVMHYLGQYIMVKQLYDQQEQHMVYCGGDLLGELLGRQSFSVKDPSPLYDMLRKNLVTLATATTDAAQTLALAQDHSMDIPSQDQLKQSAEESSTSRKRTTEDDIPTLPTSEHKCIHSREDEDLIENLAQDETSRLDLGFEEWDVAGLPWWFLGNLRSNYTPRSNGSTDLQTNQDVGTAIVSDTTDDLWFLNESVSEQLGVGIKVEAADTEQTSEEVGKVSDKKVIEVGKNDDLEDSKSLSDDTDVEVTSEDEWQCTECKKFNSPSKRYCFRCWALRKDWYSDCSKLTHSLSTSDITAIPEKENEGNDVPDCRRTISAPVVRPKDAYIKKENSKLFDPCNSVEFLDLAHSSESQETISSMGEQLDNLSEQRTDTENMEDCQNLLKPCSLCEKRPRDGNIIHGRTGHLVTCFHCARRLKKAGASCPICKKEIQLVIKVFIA
# Target sequence (Q00987 whole entry, looked up): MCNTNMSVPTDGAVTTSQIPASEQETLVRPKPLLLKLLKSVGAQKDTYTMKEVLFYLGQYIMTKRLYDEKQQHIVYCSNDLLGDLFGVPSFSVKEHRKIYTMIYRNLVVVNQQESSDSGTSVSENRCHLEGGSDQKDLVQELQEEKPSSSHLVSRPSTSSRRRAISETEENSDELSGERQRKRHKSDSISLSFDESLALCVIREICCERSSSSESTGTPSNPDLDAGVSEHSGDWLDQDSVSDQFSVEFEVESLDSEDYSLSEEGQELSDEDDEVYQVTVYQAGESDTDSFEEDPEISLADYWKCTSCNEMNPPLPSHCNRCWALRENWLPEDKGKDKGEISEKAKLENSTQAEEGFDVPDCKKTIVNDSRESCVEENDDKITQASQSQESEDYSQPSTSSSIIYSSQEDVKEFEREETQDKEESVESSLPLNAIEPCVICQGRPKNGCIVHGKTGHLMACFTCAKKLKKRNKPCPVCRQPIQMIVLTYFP
# MPTP inh: mitochondrial permeability transition pore inhibitors, primary screen, biochemical, isolated mouse mitochondria, absorbance; Ca2+ swelling absorbance, 30 min; hit rate 1.4% among 360,000; inhibition, % at 10 µM; AID 602449, 2012;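 active means inhibition of 50% or more, scaled per plate between neutral and stimulator controls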;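 further: 0% = DMSO wells given calcium and 100% = 1 mM EGTA wells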
# Beta cell apopt: inhibitors of cytokine-induced beta cell apoptosis, primary screen, luminescence. INS-1E cytokine-induced death, ATP luminescence, 48 h; percent of positive-control rescue, neutral wells zero. protection from apoptosis, % (concentration not given with the values). hit rate 0.8% among 300,000. AID 435005, 2010;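 active means Every replicate reaches about 75%, or at least half do and their mean reaches it too, limit read from the data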;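 further: 0% = cytokine-treated negative control wells and 100% = positive control rescue; higher means more ATP so stronger rescue from cytokine killing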
# NR3A LBD binder: binders of NR3A ligand-binding domain, primary screen, biophysical, differential scanning fluorimetry, uHTS. Glutamate receptor ionotropic, NMDA 3A (GRIN3A) ligand-binding domain. NR3A LBD differential scanning fluorimetry, Tm shift; 0% = protein alone, 100% = glycine-bound protein. Tm shift relative to glycine control, % at 25 µM. hit rate 2.5% among 340,000. AID 1259313, 2017;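 active means melting temperature shift of at least 10% of the positive control shift, at one fixed dose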
# Gli-Sufu antag: Gli-Sufu pathway antagonists, primary screen, luciferase luminescence, Sufu-KO-LIGHT cells, uHTS; Sufu-KO-LIGHT fibroblasts, Gli luciferase reporter luminescence; inhibition, % at 5 µM; hit rate 0.74% among 340,000; AID 588413, 2011;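 active means inhibition above about 55%, limit read from the data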;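 further: 0% = DMSO-treated cells and 100% = wells with medium but no cells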
# CSC inhib: cancer stem cell viability inhibitors, primary screen, luminescence. cancer stem cell-like cells viability. inhibition, % at 7.5 µM. hit rate 1.1% among 300,000; in the data active means inhibition above about 75%; tested in HMLE shEcad cells
# Gli antag conf: Gli-SUFU pathway antagonists, confirmation, single concentration, luciferase luminescence, Sufu-KO-LIGHT cells. shares compounds with Gli-Sufu antag. Gli luciferase reporter. inhibition, % at 5 µM. hit rate 40% among 2,500. AID 602428, 2012;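 active means mean inhibition at 5 µM reaching about 45%, limit read from the data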;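 further: plate controls were DMSO-treated cells for no effect and wells lacking cells for full effect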
# SufuKO cytotox: cytotoxicity in Sufu-KO-LIGHT cells, confirmation, cytotoxicity control for Gli-SUFU antagonist project, cell-based, ATP luminescence, single concentration; hit rate 32% among 2,500; cytotoxicity, % at 5 µM; shares compounds with Gli-Sufu antag;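 active means mean cytotoxicity at 5 µM above about 25%, limit read from the data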;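 further: cells exposed to compound overnight for roughly 16 to 18 hours; plate controls were DMSO wells with cells for no effect and medium without cells for full effect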
# Wnt3a cs: Wnt3a reporter signal inhibition, confirmation, counter-screen for Gli-SUFU antagonist project, Wnt-LIGHT cells, luminescence, single concentration | shares compounds with Gli-Sufu antag | Wnt3a-driven luciferase reporter | inhibition, % at 6.25 µM | hit rate 20% among 2,500;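 active means mean inhibition above about 25%, limit read from the data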
# An asterisk follows results filed as active; · = no result shown. The list is not random: actives were taken first. Their share in the collection is about 6.6%.
SMILES,Mdm2 MdmX PPI,MPTP inh,Beta cell apopt,NR3A LBD binder,Gli-Sufu antag,CSC inhib,Gli antag conf,SufuKO cytotox,Wnt3a cs
C[C@@H]1CN([C@@H](C)CO)S(=O)(=O)c2ccc(Br)cc2O[C@@H]1CN(C)Cc1cccnc1,·,-2,·,·,·,·,·,·,·
COc1cccc2sc(N3CCN(C(=O)c4ccc([N+](=O)[O-])o4)CC3)nc12,22,0,42,1,25,6,·,·,·
COc1ccc(C(=O)Nc2ccc(S(=O)(=O)Nc3cc(C)nc(C)n3)cc2)c(OC)c1,13,-7,-1,5,3,23,·,·,·
COCCn1c(SCC(=O)/C=C2\N(C)c3ccccc3C2(C)C)nnc1-c1ccncc1,-1,0,80*,-1,59*,7,34,2,-35
O=C(CSc1ccccc1F)NNC(=O)c1cncc(Br)c1,-14,-3,-3,0,4,-5,·,·,·
O=C(COC(=O)c1ccc2[nH]c3c(c2c1)CCCC3)Nc1ccccc1Cl,29,0,-1,13*,51,11,47*,7,-23
COc1ccc2c(c1)nc(SCC(=O)C(C)(C)C)n2C,30,0,-2,·,64*,-1,24,6,-5
CCn1c(C)c(C)c2cc(C(=O)NCCN3CCOCC3)ccc21,-11,0,-4,3,58*,-6,29,6,-10
CCC(C)NC(=O)C1CCC(CNS(=O)(=O)c2ccc3c(c2)N(C(C)=O)CCO3)CC1 (stereo not drawn),29,-2,-7,0,-7,-9,·,·,·
CCc1ccc2c(CN3CCOCC3)cc(=O)oc2c1,1,-2,0,-5,42,-7,·,·,·
CC(=O)c1cccc(OC(=O)C2=CC=CN3CCS(=O)(=O)N=C23)c1,-24,-2,-2,1,-4,0,·,·,·
Cc1ccc(S(=O)(=O)N(CC(O)CN2CCCCC2)c2ccccc2)cc1 (stereo not drawn),13,0,·,-1,58*,-11,32,2,-22
CCOc1ccc(-c2nc(CSCC(=O)NC3CC3)c(C)o2)cc1,-3,0,-3,-2,90*,-13,93*,13,-2
CCN1C(=O)/C(=C/c2cccs2)SC1=Nc1ccc(OC)cc1,-15,1,4,0,-96,16,·,·,·
CCOc1ccccc1C(=O)NCCN1CCC(n2c(=O)[nH]c3ccccc32)CC1,·,-2,·,·,·,·,·,·,·
CCOC(=O)[C@]12CCCC=C1N(Cc1ccc3c(c1)OCO3)C(=O)[C@H](CC(=O)NCC1CCCCC1)C2,·,1,·,·,·,·,·,·,·
O=C(O)c1ccc(NC(=O)c2cccc(C(=O)Nc3ccc(C(=O)O)cc3)n2)cc1,-27,0,-7,-3,66*,4,16,13,9
Cc1ccc2nc(SCC(=O)NCc3ccccc3)nc(=O)n2c1,1,-2,2,1,97*,0,21,33*,-17
CC(=O)NCCC(=O)Nc1nc(-c2cccs2)c(-c2cccs2)s1,22,-6,-3,-1,50,·,22,6,-3
COc1ccccc1NC(=O)CN(c1ccc(C)cc1)S(=O)(=O)c1c(C)n[nH]c1C,-5,-2,7,4,56*,25,20,5,-25
Clc1ccc(-c2cn3ccccc3n2)cc1,-82,0,9,2,-69,7,·,·,·
Cc1cccc(C)c1NC(=O)CSc1nnnn1C,-8,-1,3,0,57*,-6,17,7,-12
CC1(C(=O)NS(=O)(=O)C2CC2)CCN(C(=O)c2ccc(F)c(Cl)c2)C1 (stereo not drawn),·,0,·,·,·,·,·,·,·
COCCNC(=O)CSCc1nc(-c2ccc(SC)cc2)oc1C,5,2,-5,1,55*,-7,66*,12,8
O=C(CN1C(=O)c2ccccc2S1(=O)=O)c1cccc(Br)c1,23,1,-1,1,67*,-9,74*,11,85*
SMILES,Mdm2 MdmX PPI,MPTP inh,Beta cell apopt,NR3A LBD binder,Gli-Sufu antag,CSC inhib,Gli antag conf,SufuKO cytotox,Wnt3a cs
Cc1ccc(-c2csc(NC(=O)c3c(C)noc3C)n2)s1,-3,-1,124*,-7,55,1,64*,34*,-14
CCCCOc1ccc(C(=O)NCCCC(=O)N2CCCCC2)cc1,3,1,1,0,68*,-4,30,12,-13
CCOC(=O)C(C)N1c2cccc3cccc(c23)S1(=O)=O (stereo not drawn),·,-1,·,·,·,·,·,·,·
O=C(CSCSCC(=O)NCC1CCCO1)NCC1CCCO1 (stereo not drawn),-20,0,2,-8,96*,4,11,20,-16
C=CCn1nc([N+](=O)[O-])nc1Sc1cccc2cccnc12,33,5,95*,-1,68*,-18,48*,15,-93
COc1cc(C(C#N)N2CCOCC2)ccc1O (stereo not drawn),13,-1,-13,0,55*,-15,21,9,3
O=C(COc1cccc(C(F)(F)F)c1)Nc1cccnc1,-20,0,-2,0,-3,-10,·,·,·
Cc1onc(-c2c(Cl)cccc2Cl)c1C(=O)N=C(N)N1CCCC1,-8,3,-2,0,2,5,·,·,·
O=C(COC(=O)c1ccc(O)cc1O)Nc1cccc2ccccc12,13,1,3,-2,2,-5,·,·,·
Cc1ccc(-c2nnn3c2nc(Cl)c2ccccc23)cc1,·,2,·,-1,4,·,·,·,·
COc1ccc(C(CNS(=O)(=O)c2ccc(NC(C)=O)c(OC)c2)N2CCCCC2)cc1 (stereo not drawn),1,0,5,0,5,-15,·,·,·
O=C(NNC(=O)c1cccc(Cl)c1)NNC(=O)c1cccc(Cl)c1,18,0,-5,0,53,-17,12,-12,-12
O=C(/C=C/c1ccc(Cl)cc1)N1CCN(Cc2ccccc2)CC1,15,0,-4,0,·,-1,·,·,·
